Experimental data from PubChem BioAssay AID504594 (Broad Institute, 2011).
Screen size: about 2,000 compounds; fewer than 10 were called active. The list is a sample of the results. Unmarked numbers belong to inactive results.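 How the source made its calls: active means growth inhibition of at least 75% in every replicate, which also brings the mean inhibition to 75% or more; inconclusive means mean inhibition 75% or more but some replicate under 75%; inactive means the rest.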

assay: growth inhibition of PfHsp90-dependent yeast, primary screen, antimalarial PfHsp90 inhibitor project, S. cerevisiae, BacTiter-Glo luminescence (AID 504594);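 further: 0% = DMSO neutral control wells and 100% = 20 µM radicicol control wells; higher value means stronger growth inhibition because the sign is flipped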; conditions: S. cerevisiae expressing PfHsp90, BacTiter-Glo growth, 48 h; at 9.4 µM; stronger effect = higher value

Compound	growth inhibition
CC(C)CC(=O)NC(NC(=O)CC(C)C)c1cccc([N+](=O)[O-])c1	2.96%
COc1cc2c(cc1O)CCN(C(=O)c1ccco1)C2C (centres undefined)	3.62%
CCOC(=O)C1=C(N)Oc2c(oc(CO)cc2=O)C1c1ccc(F)c(F)c1 (centres undefined)	-16.3%
COc1ccc(C2NC(=O)c3ccccc3N2)cc1OC (centres undefined)	-3.61%
Cc1ccccc1NC(=O)NCCc1c[nH]c2ccccc12	17.7%
CCc1cc2c(C)cc(=O)oc2cc1OC(=O)C1CCCN1C(=O)OC(C)(C)C (centres undefined)	5.63%
CC(C)(C)NCC(O)COc1ccccc1C(=O)CCc1ccccc1 (centres undefined)	-4.71%
COc1ccc2cc(C(=O)Nc3ccc(S(N)(=O)=O)cc3)sc(=O)c2c1OC	5.36%
NC(N)=NC(N)=Nc1ccc2ccccc2c1	-11.6%
O=C(CN1C(=O)/C(=C/c2cccc(Br)c2)SC1=S)Nc1cccnc1	-5.73%
O=C(Cc1cccc2ccccc12)N1CC[C@@]2(O)CCCC[C@H]2C1	-9.85%
C=C(C)[C@@H]1CC=C(CN2CCC(N3CCC(C(=O)N4CCCC4)CC3)CC2)CC1	-0.183%
Cc1c(Cc2ccccc2)c(=O)oc2c(CN(C)C)c(O)c(Cl)cc12	-2.33%
O=C(/C=C/c1ccc(F)cc1)NC(=S)N1CCCCC1c1cccnc1 (centres undefined)	4.68%
c1ccc(-c2ccc(C(c3ccccc3)n3ccnc3)cc2)cc1 (centres undefined)	91.6% (active)
C[N+]12CCCCC1C(COC(=O)c1ccc3c(c1)OCO3)CCC2 (centres undefined)	1.34%
CCOc1ccc(C(=O)C(C)=O)c(OCC)c1	10.5%
Cc1ccc(S(=O)(=O)Oc2ccccc2/C=N/N=C(N)N)cc1	9.9%
CC(C)NC(=O)C1(c2ccccc2)CCOCC1	-8.01%
Cn1c(=O)[nH]c2nnc(-c3ccc(Cl)c(Cl)c3)nc2c1=O	1.34%
O=c1c2ccccc2nc2n1CCCN2	6.84%
COc1cccc(N2C(=O)[C@H]3C(C(=O)c4cnccn4)=NN[C@H]3C2=O)c1	-1.02%
Cc1ccc2c(c1)C1OCCC1C1N2C(=O)C2C(C(=O)O)C3C=CC21O3 (centres undefined)	-2.86%
O=C1NCC2=C1C(c1ccccc1)Nc1ccccc1N2 (centres undefined)	6.48%
